High-throughput results as filed in PubChem.
Shown are actives, neighbours in structure and some others; about 9% of the full set was active somewhere.
ALDH1A1 block – qHTS Assay for Inhibitors of Aldehyde Dehydrogenase 1 (ALDH1A1); Aldehyde dehydrogenase 1A1 (Homo sapiens), P00352; Purified ALDH1A1, NADH fluorescence, propionaldehyde substrate; Potency, µM (doses to about 75.3 µM), inactives show at the highest dose activity, negative = inhibition, hits mostly inhibitors; 220,000 tested, 7.3% active;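 note: potency is the fitted concentration of half-maximal effect; plate controls were no enzyme wells and a reference inhibitor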
IMPase cell inh – qHTS Assay for Identifying the Cell-Membrane Permeable IMPase Inhibitors | Inositol monophosphatase 1 (Rattus norvegicus), P97697 | CHO-M1 cells, IP1 accumulation, HTRF TR-FRET ratio | inhibition (IP1 accumulation), % at 46.1 µM | 120,000 tested, under 10 active; active = well fitted curve in the direction sought with a large enough effect in the signal ratio, not every such curve was filed as active; inconclusive = small, poorly fitted or top-dose-only effect, or a change in a side signal; inactive = no such curve, though single readings can be large or run the other way; the % refers to the signal ratio;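 note: cells stimulated with carbachol in lithium chloride buffer; plate controls were DMSO basal wells for no effect and reference inhibitor wells for full effect; higher means more IMPase inhibition seen as more IP1 and lower FRET ratio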
Target sequence (P97697 whole entry, looked up): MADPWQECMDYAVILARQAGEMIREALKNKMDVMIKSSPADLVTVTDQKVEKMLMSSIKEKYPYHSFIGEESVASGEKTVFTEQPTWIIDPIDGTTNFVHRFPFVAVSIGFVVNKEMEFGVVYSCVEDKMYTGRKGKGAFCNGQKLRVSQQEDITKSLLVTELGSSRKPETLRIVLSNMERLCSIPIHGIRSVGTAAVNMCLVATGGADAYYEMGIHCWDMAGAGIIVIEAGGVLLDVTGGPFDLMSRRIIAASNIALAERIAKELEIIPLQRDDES
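Measured: the HTRF emission ratio (665/620 nm) plus the 620 nm donor channel, each fitted to the Hill equation to give AC50. Cells were CHO-M1 given compounds up to 46 uM and a 30 min carbachol stimulation at 37C.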
HPGD block – qHTS Assay for Inhibitors of HPGD (15-Hydroxyprostaglandin Dehydrogenase); 15-hydroxyprostaglandin dehydrogenase [NAD(+)] (Homo sapiens), P15428; purified HPGD, NADH fluorescence kinetic, PGE2 substrate; Potency, µM, for inactives: top-dose activity change, negative = inhibition, usual class: inhibitors; 150,000 tested, 4.3% active; note: potency is the fitted concentration of half-maximal effect
Target sequence (P15428 whole entry, looked up): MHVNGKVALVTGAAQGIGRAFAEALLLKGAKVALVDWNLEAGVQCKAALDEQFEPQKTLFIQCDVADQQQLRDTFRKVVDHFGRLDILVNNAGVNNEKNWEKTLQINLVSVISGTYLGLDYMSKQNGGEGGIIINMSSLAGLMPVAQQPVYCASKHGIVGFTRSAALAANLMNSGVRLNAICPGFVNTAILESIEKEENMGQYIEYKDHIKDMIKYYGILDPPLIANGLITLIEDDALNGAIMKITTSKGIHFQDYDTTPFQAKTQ
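20 nM HPGD preincubated 15 min at room temperature with compound in 50 mM Tris-HCl pH 8, 0.01% Tween 20. Started with 1 mM NAD+ and 30 uM prostaglandin E2; NADH fluorescence (360/450 nm) read 5 times over 30-s intervals, last minus first.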
Active calls of the source: *; ? = inconclusive; / = no result shown; [ ] = another dose, or the depositor's remark. Unless noted, calls come from the whole dose curve; as a rule, active = well fitted inhibition curve with a large enough effect (not every such curve was filed as active); inconclusive = small, poorly fitted or top-dose-only effect, or another doubt; inactive = no such curve, though single readings can be large or run the other way. Unless noted, % is set by controls: 0 for no effect and ±100 for the full control effect.

SMILES	ALDH1A1 block	IMPase cell inh	HPGD block
CN(C)C(=O)c1ccc(N/C=C(\C=O)c2nc3ccccc3o2)cc1	8%	/	/
CC1(c2ccccc2)NC(=O)N(Cc2ccc([N+](=O)[O-])cc2)C1=O (stereo not given)	4%	0	-4%
O=C(Nc1ccccc1)N1CCCC2(CCN(C(=O)c3ccco3)CC2)C1	20µM*	/	1%
O=c1cnc2cnc(Nc3ccccc3)nc2n1C[C@H]1CCCO1	-2%	/	-10%
CC(=O)CSc1nnc2c3ccccc3nc(C(C)(C)C)n12	3.5µM*	/	/
Cc1ccc(N2CN=c3s/c(=C\c4cccnc4)c(=O)n3C2)cc1	17%	-4	-21%
C=C(C)COc1ccc(-c2[nH]ncc2Oc2ccccc2OC)c(O)c1	-7%	-5	-14%
CCCCOc1ccc(C(=O)N2CCCC2)cc1	?	8	2.2µM*
Cc1ccccc1-c1nc(CN2CCC(C(=O)NCCCN3CC(C)CC(C)C3)CC2)c(C)o1 (stereo not given)	7%	6	0%
O=c1cc(-c2ccccc2)oc2cc(O)cc(O)c12	8.9µM*	0	-22%
NC1=NCCCC1	9%	2	-5%
CCOC(=O)Cc1cc(OC)c(OC)cc1Cc1cc(OC)c(OC)cc1CC(=O)OCC	2%	-2	0%
O=C(N/N=C/c1cnc(N2CCCCC2)s1)c1ccc(C(F)(F)F)cc1	-11%	/	/
CCOC(=O)c1c(NC(=O)C2C3CCC(O3)C2C(=O)O)sc(C)c1-c1ccc(C)cc1 (stereo not given)	-9%	-12	-7%
C=CCn1c(-c2ccccc2)c[nH]c1=S	?	-4	?
Cc1nc2c(cnn2-c2ccccc2Cl)c(=O)n1-c1ccc(C(C)C)cc1	?	6	-15%
COc1ccc(-c2noc(COc3cc(C)ccc3C)n2)cc1OC	/	17	/
OCC1(Cc2ccccc2)CCCN(Cc2ccc(-c3ccco3)cc2)C1 (stereo not given)	25µM*	/	/
COC(=O)C1=C(C)NC(C)=C(C(=O)OC)C1c1ccc(-c2cc(Cl)ccc2Cl)o1	?	-1	-25%
O=C(NC1CC2CCC(C1)N2Cc1nnnn1Cc1ccco1)NC12CC3CC(CC(C3)C1)C2 (stereo not given)	7.9µM*	-2	21%
CC(=O)Oc1cccc(N2C(=O)c3ccccc3C2=O)c1	-14%	/	-7%
O=C1C2Sc3[nH]c(=O)sc3C(c3ccccc3)C2C(=O)N1c1ccc(Cl)cc1 (stereo not given)	-9%	-4	-2%
Cc1ccc(Oc2ccc(NC(=O)c3ccco3)cc2)cc1	?	6	?
Cc1ccc(-c2ccc(CCC(=O)O)n2-c2ccc(C(C)C)cc2)cc1	/	6	/
C/C(CCc1ccccc1)=N\NC(=O)C(=O)Nc1cccc(Cl)c1	-1%	/	/
SMILES	ALDH1A1 block	IMPase cell inh	HPGD block
CCN(CC)S(=O)(=O)c1ccc2c(c1)nc(SCC(=O)N1CCOCC1)n2-c1ccccc1OC	10%	12	-18%
CC1=C(C(=O)OC(C)C)C2(O)C(=O)c3ccccc3C2(O)N1 (stereo not given)	13µM*	2	-11%
Cc1noc(C)c1C(=O)OCC(=O)NCCC1=CCCCC1	-7%	0	-3%
CCCCc1cc2c(cn1)=C(OC(=O)c1ccc(Cl)nc1)C(C)(OC(=O)CC)C(=O)C=2 (stereo not given)	3.2µM*	/	1%
Cc1onc(-c2c(F)cccc2Cl)c1C(=O)NC(=S)Nc1c(C)n(C)n(-c2ccccc2)c1=O	-10%	/	/
CN(C(=O)c1ccc2c(c1)C(=O)N(CCC1=CCCCC1)C2=O)C1CCCCC1	0.79µM*	8	14µM*
Cc1nn(C)cc1CN(C)Cc1c(C(=O)N(C)Cc2ccccc2)nc2ccccn12	13%	/	/
Cc1cc(C(=O)N2CCCC(C(=O)c3cccc(C(F)(F)F)c3)C2)nc(C)n1 (stereo not given)	-2%	/	/
CCOc1ccc(C(F)(F)F)cc1NC(=O)c1ccc(OC)c([N+](=O)[O-])c1	?	-6	-4%
Cc1ccccc1-n1nnnc1SCC(=O)N(C)C1CCS(=O)(=O)C1 (stereo not given)	11µM*	/	/
O=C(CNc1ccc(Br)cc1)c1ccccc1	20µM*	2	-17%
Nc1nc(SCC(=O)O)[nH]c(=O)c1N	-12%[13.5 µM]	/	-10%
CCOc1ccc(Br)cc1S(=O)(=O)Nc1ccc(C(=O)Nc2ccc(C)cc2)cc1	16%	/	-8%
CCC1CCCCN1C(=O)CSc1nc(N)cc(N)n1 (stereo not given)	8.9µM*	/	/
COc1ccccc1C1CC(=O)Nc2cc3c(cc21)OCCO3 (stereo not given)	?	3	32µM*
O=C1/C(=C\c2ccc(C(F)(F)F)cc2)CSc2sccc21	4%	/	/
CC(=NCC1CCNCC1)C1=C(O)CC(C)(C)CC1=O	-2%	-8	2%
S=C(NCC(c1ccco1)N1CCCC1)Nc1ccccc1 (stereo not given)	-15%	/	/
O=C1CCC(C(=O)Nc2cccc(Oc3ccccc3)c2)=NN1	2%	/	/
COc1ccc(S(=O)(=O)O/N=C2\CCSc3ccc(C)cc32)cc1	7.1µM*	2	-7%
COc1cc(C(=O)NCc2ccccc2)ccc1OC(F)F	-16%	-7	/
COc1ccccc1CN(Cc1cc2c(C)ccc(C)c2[nH]c1=O)Cc1nnnn1Cc1ccco1	14µM*	1	-7%
O=C(CSc1nnc(-c2ccncc2)n1Cc1ccco1)OC1CCCCC1	?	2	-24%
Nc1nc(SCC(=O)Nc2cccc(Oc3ccccc3)c2)n[nH]1	?	/	-16%
O=C(/C=C/C=C/c1ccc2c(c1)OCO2)N1CCCCC1	?	/	16µM*
SMILES	ALDH1A1 block	IMPase cell inh	HPGD block
O=P(O)(CCP(=O)(O)c1ccccc1)c1ccccc1	-2%[13.5 µM]	/	-4%
COC(=O)CC1C(=O)NCCN1C(=S)NC(=O)c1sc2ccccc2c1Cl (stereo not given)	13µM*	/	/
O=C(CNC1CCCCCC1)Nc1ccccc1N1CCCCC1	-9%	14	-10%
CCCCN1C(=O)C(NC(C)=O)c2cc(Br)ccc21 (stereo not given)	0.18µM*	13	-10%
CCOC(=O)C1CCCN(C(=O)COC(=O)c2ccc(C#N)cc2)C1 (stereo not given)	-1%	/	/
COc1ccc(Cl)cc1NC(=O)CN1CCCC1	10µM*	/	/
CC1Cc2ccccc2N1C(=O)CSc1nnc2sc3ccccc3n12 (stereo not given)	14µM*	-4	-4%
COc1ccccc1N1CCN(CCCNC(=O)Nc2ccccc2C)CC1	7%	1	1%
CCOc1ccc2nc(NC(=O)c3ccccc3)sc2c1	/	-8	/
CCOc1ccccc1C1Nc2ccccc2-c2nnc(SCc3ccccc3)nc2O1 (stereo not given)	/	7	/
